nsP2pro inh = blocks chikungunya virus nsP2 protease peptide cleavage | Potency, µM (titrated, usually from 24.9 µM), hits mostly inhibitors | hit rate 1.1% among 31,000 | FRET peptide cleavage, nsP2pro, fluorescence 1 h | Q8JUX6; also: nearly all actives have a fitted effect of over 60% in size
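Recombinant nsP2pro (150 nM) was preincubated with compound 15 min at room temperature in 10 mM Tris-HCl pH 8.0, 0.01% Tween 20. Peptide 2 FRET substrate (2.5 uM) was then added and fluorescence read after 1 h. Seven-point series, up to 25 uM.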
CHIKV nsP2 cell = inhibits CHIKV nsP2 protease in cells. hit rate 10% among 450. Potency, µM (top dose mostly 51.1 µM), actives largely listed as inhibitors. shares compounds with nsP2pro inh. cell-based CHIKV nsP2 protease reporter assay; also: nearly all actives have a fitted effect of over 70% in size
Target sequence (Q8JUX6 220-798 limits assumed): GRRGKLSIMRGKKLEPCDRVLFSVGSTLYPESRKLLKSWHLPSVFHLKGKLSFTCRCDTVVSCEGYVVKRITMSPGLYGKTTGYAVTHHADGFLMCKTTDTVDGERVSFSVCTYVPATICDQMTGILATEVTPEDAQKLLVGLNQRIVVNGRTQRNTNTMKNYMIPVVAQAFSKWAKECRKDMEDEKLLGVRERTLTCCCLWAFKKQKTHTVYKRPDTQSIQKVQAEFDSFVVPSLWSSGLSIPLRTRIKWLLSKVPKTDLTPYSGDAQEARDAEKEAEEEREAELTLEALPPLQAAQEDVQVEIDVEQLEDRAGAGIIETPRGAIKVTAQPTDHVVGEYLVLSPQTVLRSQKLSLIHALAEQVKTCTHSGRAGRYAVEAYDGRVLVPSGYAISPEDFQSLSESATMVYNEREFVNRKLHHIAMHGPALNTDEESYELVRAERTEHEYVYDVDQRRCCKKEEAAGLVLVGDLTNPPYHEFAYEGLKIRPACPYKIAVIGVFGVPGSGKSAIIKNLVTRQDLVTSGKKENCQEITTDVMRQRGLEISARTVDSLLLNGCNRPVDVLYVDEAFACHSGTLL
NSP2 full ctr = selectivity test for CHIKV nsP2 protease inhibitors: full-length NSP2. shares compounds with nsP2pro inh. Full-length CHIKV NSP2 protease enzymatic counterscreen. Potency, µM (series often up to 50.7 µM), most hits filed as inhibitors. hit rate 39% among 410; also: nearly all actives have a fitted effect of over 65% in size
Furin counterscr = selectivity counter-screen for CHIKV nsP2 protease inhibitors: human furin; Recombinant human furin enzymatic counterscreen, fluorogenic substrate; Potency, µM (doses to about 50.6 µM), most hits filed as inhibitors; hit rate 6% among 410; shares compounds with nsP2pro inh
nsP2 NS23 pep = blocks CHIKV nsP2 protease cleavage of endogenous NS2/3 peptide. shares compounds with nsP2pro inh. Purified CHIKV nsP2 protease, endogenous NS2/3 peptide cleavage. Potency, µM (series often up to 51 µM), most hits filed as inhibitors. hit rate 34% among 410. AID 1964103; also: nearly all actives have a fitted effect of over 55% in size
Papain cs = inhibits papain in a CHIKV nsP2 protease selectivity counterscreen; shares compounds with nsP2pro inh; purified papain protease activity, enzymatic inhibition; hit rate 5% among 410; Potency, µM (titrated, usually from 51 µM), most hits filed as inhibitors
nsP2pro conf qHTS = confirmation of CHIKV nsP2 protease inhibitors | CHIKV nsP2 protease enzymatic activity, qHTS | hit rate 43% among 410 | shares compounds with nsP2pro inh | AID 1964105 | Potency, µM (series often up to 25.5 µM), usual class: inhibitors; also: nearly all actives have a fitted effect of over 75% in size
HCV NS3 counter = inhibits HCV NS3/4A protease in an nsP2pro selectivity counterscreen. shares compounds with nsP2pro inh. HCV NS3/4A protease biochemical counterscreen. Potency, µM (top dose mostly 50.9 µM), actives largely listed as inhibitors. hit rate 20% among 410; also: nearly all actives have a fitted effect of over 55% in size
Large screens that a line does not name were inactive (follow-up assays come after a bar, where shown). The entries come from a sample that favours hits as a whole. Calls follow the shape of the full dose curve.

CN1CCC(c2c[nH]c3ccc(NC(=O)c4ccc(F)cc4)cc23)CC1	none
CCCC1CC(C(=O)NC(C(C)Cl)C2OC(SC)C(OP(=O)(O)O)C(O)C2O)N(C)C1 (stereo not drawn)	none
NCCC(=O)N1CCC2(CC1)CN([S+](=O)([O-])c1ccccc1)CCO2	none
COC(=O)c1ccc2c(c1)/C(=C/c1cc(Br)c(O)c(Br)c1)C(=O)N2	none
C=CCOc1c(OC)ccc2c1CN(Cc1ccccc1)C(=O)CCN2CC(O)COc1ccc(OC)cc1 (stereo not drawn)	none
CC(C)(C)NC(=O)N[C@H](C(=O)N1C[C@H]2[C@@H]([C@H]1C(=O)NC(CC1CCC1)C(=O)C(N)=O)C2(C)C)C(C)(C)C (stereo partly drawn)	none
COc1cccc2c1C(=O)c1c(O)c3c(c(O)c1C2=O)C[C@@](O)(C(=O)CO)C[C@@H]3O[C@H]1C[C@H](N)[C@H](OC2CCCCO2)[C@H](C)O1 (stereo partly drawn)	none
COc1cccc(C(=O)Nc2ccc3nc(N4CCC(C)CC4)cc(C)c3c2)c1	none
COc1ccc(CN(Cc2ccccc2)C(=O)c2ccccc2O)cc1	none
O=C(c1cccc(Cl)c1F)N1CCN(Cc2cccc(Nc3nccs3)n2)CC1	none
Cc1cc(-c2nnc3n2CCCCC3)c(C)n1-c1cccnc1	none
C[C@]1(O)CCN(C(=O)c2cc(-c3ccsc3)n[nH]2)C[C@@H]1O	none
O=C(NCc1ccc(Cl)cc1)c1c[nH]c2ncccc12	none
Cc1c(C(=O)Nc2ccc(N3C[C@@H](C)O[C@@H](C)C3)nc2)cccc1-c1ccc(OC(F)(F)F)cc1	nsP2pro inh inconclusive | CHIKV nsP2 cell inactive | NSP2 full ctr inactive | Furin counterscr inactive | nsP2 NS23 pep inactive | Papain cs inactive | nsP2pro conf qHTS inactive | HCV NS3 counter inactive
CC1(C)C[C@@H]2C[C@@](C)(CN2S(=O)(=O)c2ccc(C(=O)Nc3ccc(Cl)c(S(=O)(=O)N4CCOCC4)c3)cc2)C1	none
COC(=O)C1=C(C)NC(C)=C(C(=O)OCC(C)C)C1c1ccccc1[N+](=O)[O-] (stereo not drawn)	nsP2pro inh 9.9µM | CHIKV nsP2 cell inconclusive | NSP2 full ctr inconclusive | Furin counterscr inactive | nsP2 NS23 pep 15µM | Papain cs inactive | nsP2pro conf qHTS 10µM | HCV NS3 counter inactive
O=C(Nc1ccc(-c2ccnc(Nc3ccc(N4CCOCC4)cc3)n2)cc1)[C@@H]1CCCN1	none
COc1ccccc1NC(=O)C1=C(C)Nc2ncnn2C1c1ccccc1C(=O)O (stereo not drawn)	none
CCN1C(=O)Cc2cc(C(=O)NCc3c(C)cc(C)cc3C)ccc21	none
CC(C)(C)C(=O)N1CCCC1C(=O)N1CCC2(CC1)CC(=O)Nc1ccccc1O2 (stereo not drawn)	none
CNc1oc(-c2cccc3ncccc23)nc1C#N	none
CC(C)(C)OC(=O)N1CCC(c2c(C(=O)NCCc3ccccc3)cnn2-c2ccc(F)cc2F)CC1	none
CCCCCCCCCCCCCCCCCC(=O)NCCCC[C@H](NC(=O)CC[C@@H](NC(=O)[C@H](C)NC(=O)[C@@H](C)O[C@H]1[C@H](O)[C@@H](CO)OC(O)[C@@H]1NC(C)=O)C(N)=O)C(=O)O (stereo partly drawn)	none
Cc1cc(C)nc(NC(=S)N2CCN(c3cc(Cl)cc(Cl)n3)CC2)c1	none
COc1cccc(CNc2ccc(S(=O)(=O)Nc3cnc4ccccc4c3)cc2)c1O	none
O=C(NCc1c[nH]c2ncccc12)c1ccccc1Cl	none
Cc1nc(CSc2ncnc3ccc(-c4ccc5c(c4)OCO5)cc23)cs1	none
Cc1noc(C)c1-c1cc(-c2ccc(CN(C)C)cc2)cn2cncc12	none
O=C(c1ccccc1)c1c(O)cc(O)cc1O[C@@H]1O[C@H](CO)[C@@H](O)[C@H](O)[C@H]1O	none
CCN(CC)C(=O)[C@@H](C)C1CC[C@@]2(C)CC[C@H](NC(=O)c3ccncc3)[C@@H](C)[C@@H]2[C@H]1O (stereo partly drawn)	none
Cc1ccccc1S(=O)(=O)Nc1cnccc1C(=O)Nc1nc(-c2ccccc2)cs1	none
CC1=Nc2cc(C(=O)NCCCN(C)C)ccc2Sc2ccc(F)cc21	none
CC(NC(CCc1ccccc1)C(=O)O)C(=O)N1C(=O)N(C)CC1C(=O)O (stereo not drawn)	nsP2pro inh inconclusive | CHIKV nsP2 cell inactive | NSP2 full ctr 15µM | Furin counterscr inactive | nsP2 NS23 pep inactive | Papain cs inactive | nsP2pro conf qHTS inconclusive | HCV NS3 counter inactive
CC(C)c1cc2c(c(O)c1O)[C@@]13CCCC(C)(C)C1[C@@H](O)[C@@H]2OC3=O (stereo partly drawn)	nsP2pro inh 6.1µM | CHIKV nsP2 cell inactive | NSP2 full ctr inconclusive | Furin counterscr inactive | nsP2 NS23 pep inconclusive | Papain cs inactive | nsP2pro conf qHTS 6.2µM | HCV NS3 counter inactive
COc1ccc(-c2c(C)c(C(=O)NN3CCCCC3)nn2-c2ccc(Cl)cc2Cl)cc1	none
CCOC(=O)c1cnc2ccc(OCC)cc2c1N1CCN(c2ccccc2F)CC1	none
O=C1c2ccccc2NC(c2ccc(Br)o2)N1O (stereo not drawn)	none
CON(C)Cc1ccc(O)c2c1C[C@H]1C[C@H]3[C@H](N(C)C)C(=O)C(C(N)=O)=C(O)[C@@]3(O)C(=O)C1=C2O	none

Screens (PubChem BioAssay)
